This is an account of results in PubChem BioAssay AID1626 (SRMLSC, 2009).

Screen size: about 220,000 compounds; about 2,000 (0.91%) were called active. Roughly 2% stayed inconclusive and do not appear here. No stated cut-off is given here; in the data, inconclusive means inhibition above about 80% without an active follow-up result; inactive means below that; test concentration not stated here. Not all results are given here. Measured potencies and affinities stand elsewhere.

The assay in a line: M. tuberculosis H37Rv growth inhibitors, H37Rv strain (AID 1626).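 Further: bacteria incubated seven days before Alamar blue readout; 0% = bacteria only wells and 100% = bacteria with antibiotic wells.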 The conditions noted are these: stronger effect = higher value, concentration not given here.
`O=C(CCc1c[nH]c2ccccc12)Nc1ccc(S(=O)(=O)Nc2ncccn2)cc1`: the inhibition was -2.28% (inactive).

As to `CC1CC1C(=O)OCC(=O)Nc1cccc([N+](=O)[O-])c1` (configuration not stated), the inhibition is -1.97% (inactive).

With `Cc1ccc(Sc2ccc(CN3CCCC3)cc2[N+](=O)[O-])cc1`, the inhibition was 9.11% (inactive).

Regarding `CN1CCN(Cc2ccc(Sc3ccc(Cl)cc3)c([N+](=O)[O-])c2)CC1`, the inhibition was 18.9% (inactive).

As to `O=C(CN1CCOCC1)NNC(=S)Nc1ccc(Cl)cc1`, the inhibition was 4.8% (inactive).

Turning to `Cc1ccc(SCC(=O)NC2CCS(=O)(=O)C2)cc1` (configuration not stated), the inhibition was 4.3% (inactive).

For the compound `CCc1nc(Nc2ccc3c(c2)OCCO3)c2oc3ccccc3c2n1`, the inhibition was 1.04% (inactive).

Turning to `Cc1nc(Nc2ccc3c(c2)OCO3)c2oc3ccccc3c2n1`, the inhibition was -15.2% (inactive).

Take `c1ccc2c(c1)oc1c(NCc3ccc4c(c3)OCO4)ncnc12`: the inhibition is 57.7% (inactive).

Consider `CCc1nc(N2CCN(Cc3ccc4c(c3)OCO4)CC2)c2oc3ccccc3c2n1`, for which the inhibition is 5.87% (inactive).

As for `CC1Cc2ccccc2N1C(=O)c1cnc2ccccn2c1=O` (configuration not stated), the inhibition was -5.12% (inactive).

With `COc1ccc2cc(C(=O)N3CCCCCC3)sc(=O)c2c1OC`, the inhibition was -2.1% (inactive).

On to `CCCCCC(=O)N1CC2(CC(c3cccc(NC(=O)CC(c4ccccc4)c4ccccc4)c3)=NO2)C[C@@H]1C(N)=O` (some centres not stated), for which the inhibition is 11.1% (inactive).

For the compound `Cc1nc(CNS(=O)(=O)c2cccs2)cs1`, the inhibition is 5.2% (inactive).

Take `c1ccc2c(c1)ccc1ncccc12`: the inhibition is -7.23% (inactive).

For the compound `Nc1ccc(/C=C/c2ccc3ncccc3c2)cc1`, the inhibition is 17.8% (inactive).

For the compound `COc1cccc(-c2ccc(C#N)c(=O)[nH]2)c1`, the inhibition was -3.44% (inactive).

For `O=C(Nc1cccc(O)c1)c1cccc(S(=O)(=O)N2CCCC2)c1`, the inhibition was -5.4% (inactive).

Consider `O=C(Nc1ccccc1O)c1ccccc1O`, for which the inhibition was 0.57% (inactive).

As to `CC(=O)Nc1ccccc1O`, the inhibition is -3.72% (inactive).

On to `C/C(=C\C(=O)c1cccnc1)Nc1ccc(O)cc1`, for which the inhibition is -6.05% (inactive).

As for `C/C(=C\C(=O)c1ccccc1)Nc1ccc(O)cc1`, the inhibition is -1.7% (inactive).

With `COc1ccc(NC(=S)NC(C)c2ccncc2)cc1OC` (configuration not stated), the inhibition is 0.92% (inactive).

With `O=C(O/N=C(\c1ccccc1)c1ccccn1)c1cccc2ccccc12`, the inhibition is 4.72% (inactive).

As for `CCN(CC(=O)NCc1cccs1)c1ccc(S(=O)(=O)N2CCN(C)CC2)cn1`, the inhibition was -7.08% (inactive).

On to `COc1ccc(-c2csc(/C(C#N)=C\c3ccc(O)c([N+](=O)[O-])c3)n2)cc1OC`, for which the inhibition is 73.4% (inactive).

With `COc1ccc(-c2csc(/C(C#N)=C\c3ccc(OC)c([N+](=O)[O-])c3)n2)cc1`, the inhibition was 5.82% (inactive).

With `COc1ccc(S(=O)(=O)N2CCCCC2)cc1NC(=O)c1cc(C)on1`, the inhibition was -0.76% (inactive).

On to `CNC(=S)Nn1cnc2ccccc21`, for which the inhibition was 0.16% (inactive).

For the compound `c1ccc(-c2ccc(-n3ccnc3)cc2)cc1`, the inhibition is 1.87% (inactive).

On to `COc1ccc(-n2ccnc2)cc1`, for which the inhibition is 1.8% (inactive).

For `COc1ccc(OC)c(N2C(=O)CC(Cc3ccc(Cl)cc3)C2=O)c1` (configuration not stated), the inhibition was -4.41% (inactive).

With `Cc1nc2ccccc2c(=O)n1/N=C/C=C/c1ccccc1`, the inhibition is -2.49% (inactive).

Regarding `COc1cc2c(cc1OC)C1(NCC2)C(=O)Nc2ccccc21` (configuration not stated), the inhibition was 0.79% (inactive).

Consider `COc1ccc2c(c1)C1(Nc3ccccc3C(=O)N1c1ccccc1)C(=O)N2` (configuration not stated), for which the inhibition is -1.38% (inactive).

In the case of `COc1ccc(C(=O)C2CCCN(Cc3ccc4nonc4c3)C2)c(OC)c1` (configuration not stated), the inhibition was 4.61% (inactive).

Regarding `CC(C)NC(=O)NC(=O)CSc1ccccc1F`, the inhibition was 8.25% (inactive).

As for `Nc1[nH]ncc1-c1ccccc1`, the inhibition is 48.5% (inactive).

With `COc1ccc(-c2cn[nH]c2N)cc1`, the inhibition is 3.3% (inactive).

As for `O=C(NCc1cn2ccsc2n1)c1cccs1`, the inhibition is 2.94% (inactive).

Consider `O=C(COC(=O)c1cc(S(=O)(=O)N2CCOCC2)ccc1O)Nc1cc(S(=O)(=O)N2CCCC2)ccc1Cl`, for which the inhibition is -7.64% (inactive).

As for `Cc1cccnc1NC(=O)Nc1ccccc1`, the inhibition was -2.38% (inactive).

As for `Cc1nc(NC(=O)c2ccc(F)cc2)sc1C(=O)Nc1ccc2c(c1)CCC2`, the inhibition is 10.8% (inactive).

Turning to `Cc1ccc(C(=O)Nc2ccc3c(c2)CCC3)cc1`, the inhibition was 27.7% (inactive).

In the case of `O=C1CC2(CCCCCC2)Oc2ccc(Cl)cc21`, the inhibition is -6.31% (inactive).

As for `COc1cccc(-c2cc(C(=O)NCCN3CCOCC3)no2)c1`, the inhibition is 0.49% (inactive).

In the case of `COc1ccc(NC(=S)NCCCN2CCOCC2)cc1`, the inhibition was -0.5% (inactive).

Take `CCCc1ccc(OCc2nc(-c3ccc(NC(=O)c4cccs4)cc3)no2)cc1`: the inhibition was 15.6% (inactive).

For the compound `Cc1ccccc1OCc1nc(-c2ccc(NC(=O)c3ccco3)cc2)no1`, the inhibition was 19.3% (inactive).

On to `Cc1ccc(-n2c(-c3ccncc3)n[nH]c2=S)cc1`, for which the inhibition is -9.92% (inactive).

In the case of `Cc1cc2oc(C(=O)N(Cc3cccs3)C3CCS(=O)(=O)C3)cc(=O)c2cc1Cl` (configuration not stated), the inhibition was 0.6% (inactive).

With `O=C(NCCc1ccccc1)C1CCN(Cc2ccccc2F)CC1`, the inhibition was 0.69% (inactive).

Turning to `CCCSc1nnc(Cn2c(=O)sc3ccccc32)n1C`, the inhibition was 3.51% (inactive).

With `Cc1ccc(OCC(=O)Nc2sc3c(c2C#N)CC(C)(C)NC3(C)C)cc1`, the inhibition was 10.1% (inactive).

Regarding `CC1(C)Cc2c(sc(NC(=O)COc3ccccc3)c2C#N)C(C)(C)N1`, the inhibition is -3.34% (inactive).

For `CCOC(=O)c1c(NC(=O)C2COc3ccccc3O2)sc(C)c1C` (configuration not stated), the inhibition was -3.73% (inactive).

As for `CCOC(=O)c1c(NC(=O)C2COc3ccccc3O2)sc(C(C)=O)c1C` (configuration not stated), the inhibition was -3.37% (inactive).

`CCOC(=O)c1cc2occc2n1CCCN1C(=O)c2ccccc2C1=O`: the inhibition was -1.25% (inactive).

For the compound `CCc1cc2ccc(OC)cc2nc1SCC(=O)NNC(C)=O`, the inhibition was 2.9% (inactive).

Consider `CC(=O)N(NC(N)=O)C(C)CC(=O)C1C(C)C=CCC1(C)C` (configuration not stated), for which the inhibition is -4.41% (inactive).

Regarding `CC(c1nnnn1C(C)(C)C)N(Cc1cccnc1)Cc1ccccc1Cl` (configuration not stated), the inhibition is 11.3% (inactive).

Regarding `O=C(Cc1cc(=O)[nH][nH]1)N/N=C/c1ccccc1Cl`, the inhibition is 0.78% (inactive).

As to `O=C(COc1ccccc1[N+](=O)[O-])N/N=C/c1ccc(O)c([N+](=O)[O-])c1`, the inhibition is -1.06% (inactive).

For `O=[N+]([O-])c1ccc(/C=N/N/C(=N/c2ccccn2)c2ccccn2)cc1`, the inhibition is 6.35% (inactive).

In the case of `C=CCNC(=S)NNC(=O)c1ccc(=O)n(Cc2ccc(Cl)cc2Cl)c1`, the inhibition is 2.51% (inactive).

In the case of `COC(=O)/C(=C1/Oc2ccc(C)cc2S1)C(F)(F)F`, the inhibition was 1.01% (inactive).

For the compound `COC(=O)/C(=C1/Oc2ccc(C(C)(C)C)cc2S1)C(F)(F)F`, the inhibition was -3.79% (inactive).

In the case of `CCCCCn1c(=O)[nH]c2cc(C(=O)NCCN(CC)CC)ccc2c1=O`, the inhibition is 2.41% (inactive).

Consider `Cc1cc2cc(C)c(SCC(=O)NCc3ccco3)nc2cc1C`, for which the inhibition is 2.4% (inactive).

Take `COC(=O)CCCC[C@H]1SC[C@H]2NC(=O)N[C@]21O`: the inhibition was -9.41% (inactive).

Turning to `COc1ccc(Cl)cc1C(=O)Nc1ccc(NC(=O)C(C)C)cc1`, the inhibition is 6.21% (inactive).

On to `Cc1ccc(S(=O)(=O)n2c([N+](=O)[O-])cnc2C)c(C)c1C`, for which the inhibition is 2.51% (inactive).

On to `CC(=O)c1sc(NC(=O)c2cc3c(C)nn(-c4ccccc4)c3s2)nc1C`, for which the inhibition was -3.28% (inactive).

Take `Cc1nn(-c2ccccc2)c2sc(C(=O)O)cc12`: the inhibition is -2.71% (inactive).

Turning to `C/C=C/c1ccc(OCC(=O)OCC)c(OC)c1`, the inhibition is 78.2% (inactive).

Take `Cc1ccc(Nc2nc(COC(=O)COc3ccc(C=O)cc3)cs2)cc1`: the inhibition is -1.49% (inactive).

Turning to `Cc1occc1-c1n[nH]c(=S)n1C`, the inhibition is -11.2% (inactive).

For the compound `NC(=O)C1CCN(C(=O)C2c3ccccc3C(=O)N3CCc4ccccc4C23)CC1` (configuration not stated), the inhibition is 1.51% (inactive).

Turning to `Cn1nc(-c2ccc(Cl)cc2)c2cc(C(=O)N3CCN(c4ccccc4)CC3)sc21`, the inhibition was 7.8% (inactive).

For `O=C(Nc1ccc(C(F)(F)F)cc1)c1cnc(N2CCN(c3ccccn3)CC2)c2ccccc12`, the inhibition is 65.3% (inactive).

Consider `COc1cccc(-c2nn(C)c3sc(C(=O)N4CCN(c5ccccn5)CC4)cc23)c1`, for which the inhibition was 60% (inactive).

Turning to `COc1ccccc1N1CCN(c2ncc(C(=O)N3CCN(c4cccc(Cl)c4)CC3)c3ccccc23)CC1`, the inhibition was 95% (inactive).

`CC(C)NC(=O)c1cnc(N2CCN(c3ccccn3)CC2)c2ccccc12`: the inhibition was 6.14% (inactive).

`O=C(c1cnc(N2CCN(c3ncccn3)CC2)c2ccccc12)N1CCN(c2ccccn2)CC1`: the inhibition is 1.07% (inactive).

Consider `O=C(NN1C(=O)C2C3C=CC(O3)C2C1=O)c1cccc(Br)c1` (configuration not stated), for which the inhibition is 5.77% (inactive).

With `Cc1c(C(=O)NCC2CCCO2)cccc1[N+](=O)[O-]` (configuration not stated), the inhibition was 2.82% (inactive).

Consider `O=C(NCc1cccc(C(F)(F)F)c1)C1CCN(c2ncccn2)CC1`, for which the inhibition was -1.47% (inactive).

For the compound `O=C(O)CCc1nc2ccccc2n(CCc2ccccc2)c1=O`, the inhibition is -8.81% (inactive).

For the compound `O=C(C1CC(c2ccc(F)cc2)=NO1)N1CCc2ccccc2C1` (configuration not stated), the inhibition was -0.85% (inactive).

For `O=C(c1cccc(F)c1)N1CCN(C(=O)c2nn3cccnc3c2Cl)CC1`, the inhibition is 0.18% (inactive).

With `O=C(c1ccc(F)cc1)C1CCN(C(=O)c2ccncc2)CC1`, the inhibition was -7.5% (inactive).

Turning to `O=C(/C=N/O)Nc1ccc2sc3ccccc3c2c1`, the inhibition was 50.4% (inactive).

As for `N#Cc1c2n(c3c(=O)n(CC(=O)c4ccc(Br)cc4)cnc13)CCCC2`, the inhibition was 1.64% (inactive).

With `CC(C)CCN1CCN(Cc2nc(-c3ccccc3)cs2)CC1CCO` (configuration not stated), the inhibition is 4.13% (inactive).

Turning to `Cn1cnc([N+](=O)[O-])c1Sc1ncnc2nc[nH]c12`, the inhibition is 7.31% (inactive).

Consider `O=C(CSc1ncnc2nc[nH]c12)c1ccc([N+](=O)[O-])cc1`, for which the inhibition is -0.96% (inactive).

In the case of `COc1cc(/C=N/NC(=O)c2cncc(Br)c2)ccc1OC(=O)c1ccc2c(c1)OCO2`, the inhibition was -4.21% (inactive).
